# Assay outcomes from PubChem.
# Hits are enriched below; roughly 6.1% of the tested compounds scored in any of these assays.
# D1 potentiator: potentiators of human D1 dopamine receptor | P21728 | HEK293 TREx D1 cells, calcium flux, dopamine EC20 potentiation | potentiation, % at 10 µM | 360,000 tested, 0.036% active; in the data active = potentiation above about 30%
# DRD3 agonist: activates the human D3 dopamine receptor; D3R DiscoveRx beta-arrestin cells, luminescence, 90 min; max activation, %; 410,000 tested, 0.58% active; AID 652048; in the data active = max activation above about 30%
# Target sequence (P35462 whole entry, looked up): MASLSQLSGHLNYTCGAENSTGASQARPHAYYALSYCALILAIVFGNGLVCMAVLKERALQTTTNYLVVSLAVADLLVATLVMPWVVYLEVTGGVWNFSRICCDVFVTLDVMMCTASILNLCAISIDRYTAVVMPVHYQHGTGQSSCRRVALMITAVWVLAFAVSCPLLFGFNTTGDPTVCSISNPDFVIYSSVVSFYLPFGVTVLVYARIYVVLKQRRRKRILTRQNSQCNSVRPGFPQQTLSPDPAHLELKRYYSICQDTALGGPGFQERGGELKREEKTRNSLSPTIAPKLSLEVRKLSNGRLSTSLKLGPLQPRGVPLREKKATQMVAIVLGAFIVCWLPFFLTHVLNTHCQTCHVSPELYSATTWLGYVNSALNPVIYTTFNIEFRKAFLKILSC
#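 Agonist mode: compounds and dopamine controls were applied to plated cells for 90 min at 37 degrees C after an overnight attachment at 1500 cells/well. Luminescent read-out followed 30 - 60 minutes at room temperature with DiscoveRx detection reagent.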
# D1 ag: agonists of human D1 dopamine receptor; AID 504660; activation, % at 2 µM; 360,000 tested, 1% active; HEK293 T-REx D1 cells, calcium flux, agonist mode; in the data active = activation above about 30%
#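 Agonism was scored from calcium flux recorded over 180 s (1 read/s) after pintool compound addition, following a 10-cycle baseline. Cells were inducible force-coupled HEK293 TREx D1, plated overnight at 30 C and loaded with no-wash calcium dye.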
# D1 antagonist: antagonists of human D1 dopamine receptor; AID 504652; HEK293 TREx D1 cells, calcium flux, dopamine EC80; stronger effect = lower value; P21728; 360,000 tested, 3.2% active; activity change, negative = inhibition, % at 10 µM; in the data active = activity change below about -30%
#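 Calcium flux readout: force-coupled, inducible Hek293 Trex D1 line, cells induced overnight at 30 C with tetracycline, dye-loaded 30–90 min at RT. Antagonism scored against EC80 dopamine challenge given 180 s after compound.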
# D3 antag: blocks the human D3 dopamine receptor | P35462 | D3R cells, DiscoveRx beta-arrestin luminescence, antagonist mode; stronger effect = lower value | max response, negative = inhibition, % | 360,000 tested, 2.5% active | AID 652054; in the data active = max response below about -50%; inconclusive = no clear call, values can overlap the other calls
#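 Cells plated overnight at 1500 cells/well, then exposed to library compounds with dopamine controls for 90 minutes at 37 degrees C. DiscoveRx reagent added for 30–60 minutes at room temperature; luminescence read, quantitative HTS format.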
# A number is an active result; n = inactive; u = inconclusive; x = no result shown; ! = repeats disagree.
SMILES,D1 potentiator,DRD3 agonist,D1 ag,D1 antagonist,D3 antag
CC(=O)c1cccc(CN2CCN(Cc3ccc(C)cc3)C(CCO)C2)c1 (stereo unspecified),n,n,n,n,-74
Cc1cccc(N2CCN(C(=O)c3nn(C)c4c3CS(=O)(=O)c3ccccc3-4)CC2C)c1 (stereo unspecified),n,n,n,n,n
COc1cc(/C=N/N2CCN(Cc3ccc(C)cc3)CC2)cc(OC)c1O,n,n,n,n,-79
Cc1ccc(Cn2c(SCCN3CCCCC3)nc3c2c(=O)[nH]c(=O)n3C)cc1,n,n,n,-43,n
CCOC(=O)c1ccc(NC(=S)N(CCCN2CCCC2)Cc2ccco2)cc1,n,n,n,n,n
CCc1ccc(NC(=O)c2sc3nc(C)c(Cl)c(C)c3c2NC(=O)c2ccccc2OC)cc1,n,n,n,n,x
Cc1cc(C(=O)N2CCCC(C(=O)c3cccc4ccccc34)C2)nc(C)n1 (stereo unspecified),n,n,n,-61,n
COC(=O)C(F)(Sc1c(C)n(C)n(-c2ccccc2)c1=O)C(F)(F)F (stereo unspecified),n,n,n,n,-60
Cc1ccc(O)c(NC(=O)c2cc(-c3ccccc3Cl)on2)c1,n,n,n,-32.7,n
COc1cccc(N2CCN(C(=O)CN3C(=O)COc4ccc(S(=O)(=O)N5CCC(C)CC5)cc43)CC2)c1,n,n,n,n,x
O=C(COC(=O)CSc1ccc(F)cc1)NCCCc1ccccc1,n,n,n,n,n
Cc1cc2c(s1)c1cnn(Cc3ccccc3Br)c(=O)c1n2C,n,x,n,n,x
Oc1c(C=NCc2ccc(F)cc2)[nH]c2ccc(Br)c(Cl)c12,n,x,n,n,x
Cc1cc(S(=O)(=O)N2CCN(Cc3noc(CCC(=O)N4CCCCC4)n3)CC2)ccc1F,n,n,n,n,x
CCOC(=O)c1c(CN2CCCCC2)oc2ccc(OC)cc12,n,n,n,n,u
CCC(C)Nc1ccc(NC(C)CC)cc1 (stereo unspecified),n,n,n,x,-51
CC(C)(C)OC(=O)NCCc1nnc(SCc2ccccc2Cl)o1,n,n,n,-30,n
CN(C)CCCN(C(=O)c1ccc([N+](=O)[O-])o1)c1nc2cc3c(cc2s1)OCO3,n,n,n,-47.0,n
COCCN(C(=S)Nc1ccccc1C)C(C)c1ccco1 (stereo unspecified),n,n,n,-71,n
Cc1ccc(C(=O)N/N=C/c2cc(Br)ccc2O)cn1,n,n,n,n,n
CN1C(C(=O)c2ccccc2)=C(NC(=O)c2ccccc2Br)c2ccccc2S1(=O)=O,n,n,n,n,x
COc1ccc(OCCN2CCC(C(=O)NC(c3ccc(F)cc3)c3ccc4ccccc4n3)CC2)cc1 (stereo unspecified),x,n,x,x,-69.9
c1ccc(CCCN2CCN(c3ccccc3)CC2)cc1,n,n,n,n,-64
COc1ccc(CCN(C(=O)c2ccc(F)cc2)C2=CC3CCC(C2)N3C)cc1OC (stereo unspecified),n,n,n,n,-56.0
CCc1ccc(C(=O)c2cn(CC(=O)Nc3ccc4c(c3)OCO4)c3ccc(F)cc3c2=O)cc1,n,n,n,n,x
SMILES,D1 potentiator,DRD3 agonist,D1 ag,D1 antagonist,D3 antag
OC(CN1CCN(c2cccc(Cl)c2)CC1)C(c1ccccc1)c1ccccc1 (stereo unspecified),n,n,n,n,-72
Cc1cccc(C)c1NC(=O)C(c1ccc(C#N)cc1)n1c(=O)c(-c2ccccc2)nc2ccccc21 (stereo unspecified),x,n,x,x,-60
O=P(O)(O)OC(Cn1cncn1)(Cn1cncn1)c1ccc(F)cc1F,x,n,x,x,x
Cc1cccc(C)c1NC(=O)C(NC(=O)c1ccccn1)c1ccc([N+](=O)[O-])cc1 (stereo unspecified),n,n,n,n,-52
O=C(C1=C[C@H](c2ccc(Br)cc2)C[C@H](OCc2ccc(CO)cc2)O1)N1CCOCC1,n,n,n,-33,u
C/C(=N\NC(=O)CSc1nc2ccccc2o1)c1ccc(O)cc1,n,n,n,n,n
CCC(=O)N1CC2(CC(c3cccc(NC(=O)COc4ccc(Cl)cc4)c3)=NO2)C[C@@H]1C(N)=O (stereo partly specified),n,x,n,-53.1,x
CCN(CC)C(=O)/C(=C\c1ccc2c(c1)OCO2)NC(=O)c1ccc(Br)cc1,n,n,n,-30,n
CC1CN(C(=O)CCC(=O)NCc2ccccc2)c2cc(Cl)ccc2O1 (stereo unspecified),n,n,n,n,n
Cc1cc(C(F)(F)F)c(C#N)c(SCC(=O)Nc2nc3ccccc3s2)n1,n,n,64,n,n
COc1ccc(-n2ncc3c2ncn2nc(Cc4ccccc4)nc32)cc1,n,n,n,-34,x
N=C1SC(c2ccccc2)C(=O)N1c1ncc(Cc2ccccc2)s1 (stereo unspecified),n,n,n,n,-56
CCn1c(N2CCN(C(=S)NC)CC2)nc2ccccc21,n,n,n,-32,n
Cc1cccn2c(Nc3ccccc3)c(-c3ccccn3)nc12,n,n,n,n,n
CC(C)N(C(=O)[C@H]1C[C@H](CC(=O)NCCN2CCOCC2)C(=O)N2CCc3c([nH]c4ccc(Cl)cc34)[C@]12C)C(C)C,x,n,x,x,-53
Cc1ccc(-c2nc3ccsc3c(=O)o2)cc1,n,n,n,-87,u
CCOc1ccc(S(=O)(=O)NCCC(=O)NCC(c2ccc(F)cc2)N2CCOCC2)cc1 (stereo unspecified),n,n,n,-78,n
C=CCNC(=O)COC(=O)c1ccc(Cl)c(S(N)(=O)=O)c1,n,n,n,-37,u
Cc1[nH]c2ccccc2c(=O)c1CN1CCCCCC1,n,n,n,n,n
Cc1cc(C)c2c(N)c(-c3nc4ccccc4[nH]3)sc2n1,n,n,n,n,n
Cc1ccc(-c2nc(S(=O)(=O)c3ccc(C)cc3)c(SCC(=O)Nc3ccc(F)cc3)o2)cc1,n,n,n,-60.9,x
O=C(COC(=O)c1ccccc1NS(=O)(=O)c1cccs1)NC1CCCCC1,n,n,n,-55,n
CC1(Oc2cccc(F)c2)CCN(Cc2ccc(-c3ccccn3)cc2)C1 (stereo unspecified),x,n,x,x,-67.2
O=C(Nc1ccc2oc(-c3cccc4c(Br)cccc34)nc2c1)c1ccc(F)cc1,n,n,n,n,x
O=[N+]([O-])c1ccccc1C=NNc1ccccc1,x,n,x,x,n
CCN(CC)c1cc2c(cc1F)c(=O)c(S(=O)(=O)c1ccccc1)cn2Cc1ccccc1,n,n,n,n,x
Oc1ccc(CN2CCN(c3ccccc3)CC2)c2cccnc12,n,n,n,n,-100
c1ccc(-c2nnnn2-c2ccccc2)cc1,n,n,n,n,n
C[C@]12c3[nH]c4ccc(Cl)cc4c3CCN1C(=O)[C@@H](CC(=O)NCC13CC4CC(CC(C4)C1)C3)C[C@@H]2C(=O)N1CCCCC1,x,n,x,x,n
